Results filed as inconclusive are left out. Calls of active or inactive are those of the source. The call rests on the fitted dose curve; in most records, active means well fitted cell-killing curve with a large enough effect in the repeat runs; inconclusive means weak or mixed curves, or effect the other way; inactive means flat fitted curve, though single readings scatter.
Experiment: cAMP Responsive Elements (CRE) small molecule antagonists, cell-based qHTS assay: qHTS cell viability counter screen (AID 2060913); further: nearly all actives have a fitted effect of over 40% in size
Details: CRE-bla HEK293T viability, CellTiter-Glo luminescence, 5 h; series mostly up to 92.4 µM; viability change, negative = cytotoxic: at the top concentration
Summary of the method: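 Cytotoxicity counter screen multiplexed with the CRE-bla antagonist read: HEK293T cells in DMEM with dialyzed FBS and 25 mM HEPES were treated 3 hrs under 0.25 uM final NKH477, then viability measured by CellTiter-Glo luminescence.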
On the % scale 0 is the no-effect control and ±100 the full control effect.

Row | Structure (SMILES) | Potency | viability change, negative = cytotoxic
1 | C=CCCCCCCCCC(=O)O | inactive | 
2 | O=C(c1ccco1)N1CCNCC1 |  | 8.59% [at 42.5 µM] (inactive)
3 | CC(CCc1ccccc1)NCC(O)c1ccc(O)c(C(N)=O)c1 (stereo not given) |  | 0.333% (inactive)
4 | CO/N=C(/C(=O)N[C@@H]1C(=O)N2C(C(=O)O)=C(COC(N)=O)CS[C@H]12)c1ccco1 |  | -3.72% (inactive)
5 | CCC(=O)Nc1ccc(O)cc1 |  | 11.8% [at 42.5 µM] (inactive)
6 | Cc1oc(=O)oc1CN1CCN(c2cc3c(cc2F)c(=O)c(C(=O)O)c2n3C(C)S2)CC1 (stereo not given) |  | -0.562% [at 42.5 µM] (inactive)
7 | CC/C=C\CCCCCCCCCCOC(C)=O |  | 2.18% (inactive)
8 | CC(C)(C)NSc1nc2ccccc2s1 |  | 0.107% (inactive)
9 | CC1=CCCC(C)(C)C12CCC(C)O2 (stereo not given) |  | 1.95% (inactive)
10 | Cc1ccc(N=Nc2c(O)c(C(=O)O)cc3ccccc23)c(S(=O)(=O)O)c1 |  | 16.5% [at 42.5 µM] (inactive)
11 | Oc1c(Cl)cc(Cl)c2cccnc12 |  | 3.07% [at 42.5 µM] (inactive)
12 | CC(C#N)(CCC(=O)O)N=NC(C)(C#N)CCC(=O)O (stereo not given) |  | -1.55% (inactive)
13 | Fc1ccccc1-c1ccccc1 |  | -9.66% (inactive)
14 | Cc1ccccc1C(=O)Nc1ccc(C(=O)N2CCCC(N(C)C)c3ccccc32)cc1 (stereo not given) |  | 5.66% [at 42.5 µM] (inactive)
15 | CC1(C)C(O)C(C)(C)C1O (stereo not given) |  | 4.63% (inactive)
16 | CCC(=O)O[C@]1(C(=O)CCl)[C@@H](C)C[C@H]2[C@@H]3CCC4=CC(=O)C=C[C@]4(C)[C@@]3(F)[C@@H](O)C[C@@]21C |  | 3.72% [at 42.5 µM] (inactive)
17 | COc1ccc(CCN(C)CCCC(C#N)(c2cc(OC)c(OC)c(OC)c2)C(C)C)cc1OC (stereo not given) |  | -2.68% [at 42.5 µM] (inactive)
18 | CN1[C@@H]2CC[C@@H]1CC(OC(=O)C(CO)c1ccccc1)C2 (stereo not given in full) |  | 1.31% [at 42.5 µM] (inactive)
19 | Nc1nc(=S)c2[nH]cnc2[nH]1 |  | -13% (inactive)
20 | CC1CCc2c(N3CCC(O)CC3)c(F)cc3c(=O)c(C(=O)O)cn1c23 (stereo not given) |  | 4.01% [at 42.5 µM] (inactive)

— PubChem BioAssay (Tox21)
